From PubChem BioAssay (NCATS)
Inconclusive results are not listed. Unless noted, calls come from the whole dose curve; as a rule, active = well fitted curve in either direction with a large enough effect (not every such curve was filed as active); inconclusive = small, poorly fitted or top-dose-only effect, or another doubt; inactive = flat fitted curve, though single readings scatter.

Columns and labels:
[1] = AP1 Signaling Pathway (AID 357); conditions: ME-180 AP-1-bla reporter, EGF-induced, beta-lactamase ratio, 5 h; at 17.2 µM (top of the series) unless noted;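 note: ME-180 reporter cells stimulated with EGF at its EC50 level; % is set by controls: 0 for no effect and ±100 for the full control effect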
Outline: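 Beta-lactamase reporter under AP-1 response element, ME-180 background. Stimulus: EC50 EGF. Compound exposure 5 h, 37 °C. Detection: CCF4, 2.5 h RT, 460/530 nm. Values: AC50 from titration.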

[2] = NFAT Signaling Pathway (AID 444); conditions: Jurkat NFAT-bla M1, carbachol, beta-lactamase ratio, 5 h; at 17.2 µM (top of the series) unless noted;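 note: carbachol stimulus at about its EC50 of 1 µM final; % is set by controls: 0 for no effect and ±100 for the full control effect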
Outline: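 Read-out: CCF4 FRET ratio (460 nm/530 nm) after 1 h RT dye loading, used for %activity and AC50 from titration series. Cells: Jurkat NFAT-β-lactamase/M1 line, treated with compound plus 1 uM carbachol for 5 h, 37 °C.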

[3] = Stat Signaling Pathway (AID 446); conditions: ME-180 (cervical carcinoma) SIE beta-lactamase reporter, IL-6 stimulated, 5 h; at 17.2 µM (top of the series) unless noted;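 note: ME-180 cervical cancer cells given 40 pM IL-6 alongside compound; SIE-controlled beta-lactamase reporter measured as 460/530 nm FRET emission ratio; % is set by controls: 0 for no effect and ±100 for the full control effect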
Outline: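 Overnight-plated ME-180 cells bearing a STAT Inducible Element beta-lactamase reporter; 5 h co-exposure to compound and 40 pM IL-6; values normalized to 300 pM IL-6 and 125 nM JAK inhibitor controls.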

[4] = target: Glucocorticoid receptor (Homo sapiens) (UniProt P04150); experiment: GR-GFP Redistribution (AID 450;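 active = compounds whose dose series gives a full or clear partial fitted curve of increased nuclear translocation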; note: potency is the fitted concentration of half-maximal effect)
Sequence of Glucocorticoid receptor (Homo sapiens) (P04150 whole entry, looked up): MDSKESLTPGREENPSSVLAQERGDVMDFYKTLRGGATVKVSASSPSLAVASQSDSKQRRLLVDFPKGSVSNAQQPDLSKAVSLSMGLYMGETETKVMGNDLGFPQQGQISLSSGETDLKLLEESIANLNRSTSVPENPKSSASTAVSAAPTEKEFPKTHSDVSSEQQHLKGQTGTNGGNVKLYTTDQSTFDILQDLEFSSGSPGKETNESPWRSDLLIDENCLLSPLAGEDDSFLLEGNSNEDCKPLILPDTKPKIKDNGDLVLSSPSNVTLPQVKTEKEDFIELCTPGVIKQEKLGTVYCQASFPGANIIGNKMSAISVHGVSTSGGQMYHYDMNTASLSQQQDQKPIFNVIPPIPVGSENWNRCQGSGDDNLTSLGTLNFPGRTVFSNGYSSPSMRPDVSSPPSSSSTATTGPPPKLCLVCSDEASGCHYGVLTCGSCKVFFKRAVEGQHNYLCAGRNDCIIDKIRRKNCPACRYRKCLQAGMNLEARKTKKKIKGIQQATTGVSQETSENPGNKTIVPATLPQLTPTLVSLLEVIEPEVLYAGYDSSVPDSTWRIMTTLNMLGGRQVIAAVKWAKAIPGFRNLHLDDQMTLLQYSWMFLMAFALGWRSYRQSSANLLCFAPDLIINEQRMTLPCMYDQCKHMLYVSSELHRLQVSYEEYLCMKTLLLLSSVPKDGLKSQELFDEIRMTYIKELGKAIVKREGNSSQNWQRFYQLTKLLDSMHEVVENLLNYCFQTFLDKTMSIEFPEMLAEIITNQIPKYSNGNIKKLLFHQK

CC1C/C=C/C=C/C=C/C=C/C(O[C@@H]2O[C@H](C)[C@@H](O)[C@H](N)[C@@H]2O)CC2OC(O)(CC(O)CC3OC3/C=C/C(=O)O1)CC(O)C2C(=O)O (stereo not given in full)
inactive: activity change, negative = inhibition [1] 1.3% | activity change, negative = inhibition [2] 0.554% | activity, negative = inhibition [3] 5.83% | Potency [4] > 20.6 µM

COc1ccc2c(c1)n([O-])c1c([n+]2=O)CCC1
inactive: activity change, negative = inhibition [1] 13.4% | activity change, negative = inhibition [2] -5.03% | activity, negative = inhibition [3] 7.82% | Potency [4] > 20.6 µM

CC(C)CN1C(=O)c2ccc(C(=O)Nc3ccccn3)cc2C1=O
inactive: activity change, negative = inhibition [1] -5.2% | activity change, negative = inhibition [2] 27.9% | activity, negative = inhibition [3] 4.97% | Potency [4] > 20.6 µM

CCOC(=O)c1c(C)n(C)c2ccc(O)c(S(=O)(=O)c3ccccc3)c12
inactive: activity change, negative = inhibition [1] -9.19% | activity change, negative = inhibition [2] 2.35% | activity, negative = inhibition [3] 11.2% | Potency [4] > 20.6 µM

CC(=O)N=C(N)Sc1nc2ccccc2[nH]1
inactive: activity change, negative = inhibition [1] 12.8% | activity change, negative = inhibition [2] -12.3% | activity, negative = inhibition [3] 1.5% | Potency [4] > 20.6 µM

O=S(CCc1ccncc1)Cc1ccccc1 (stereo not given)
inactive: activity change, negative = inhibition [1] 9.28% | activity change, negative = inhibition [2] 26% | activity, negative = inhibition [3] 2.34% | Potency [4] > 20.6 µM

COc1ccc(C2CC(C(F)(F)F)n3ncc(C(=O)NCC4CCCO4)c3N2)cc1OC (stereo not given)
inactive: activity change, negative = inhibition [1] -0.991% | activity change, negative = inhibition [2] 3.91% | activity, negative = inhibition [3] -0.435% | Potency [4] > 20.6 µM

Cc1nn(C)cc1CNC(=O)c1ccc(Br)o1
inactive: activity change, negative = inhibition [1] 5.3% | activity change, negative = inhibition [2] -0.512% | activity, negative = inhibition [3] 6.82% | Potency [4] > 20.6 µM

Cc1ccc2cc(CNC(C)(C)C)c(=O)[nH]c2c1
inactive: activity change, negative = inhibition [1] 2.11% | activity change, negative = inhibition [2] -5.21% | activity, negative = inhibition [3] -2.54% | Potency [4] > 20.6 µM

Cc1cc(C)nc(N(C#N)CC(=O)N(c2ccccc2)C(C)C)n1
inactive: activity change, negative = inhibition [1] -11% | activity change, negative = inhibition [2] 4.64% | activity, negative = inhibition [3] 7.49% | Potency [4] > 20.6 µM

COc1nc(NS(=O)(=O)c2ccc(C)cc2)nc(C)c1Cl
inactive: activity change, negative = inhibition [1] 6.72% | activity change, negative = inhibition [2] -25.4% | activity, negative = inhibition [3] -5.69% | Potency [4] > 20.6 µM

CC(C)COc1ccc(C(=O)NC(CC(C)C)C(=O)O)cc1 (stereo not given)
inactive: activity change, negative = inhibition [1] -2.73% | activity change, negative = inhibition [2] -7.69% | activity, negative = inhibition [3] 3.82% | Potency [4] > 20.6 µM

CCCC(=O)Nn1cnc2c(c1=O)C1(CCCC1)Cc1ccccc1-2
inactive: activity change, negative = inhibition [1] -5.55% | activity change, negative = inhibition [2] -0.237% | activity, negative = inhibition [3] -0.176% | Potency [4] > 20.6 µM

Cc1ccccc1N1C(=O)C2ON(c3ccccc3)C(c3ccncc3)C2C1=O (stereo not given)
inactive: activity change, negative = inhibition [1] 5.78% | activity change, negative = inhibition [2] 18.5% | activity, negative = inhibition [3] 1.29% | Potency [4] > 20.6 µM

Cn1c(=O)[nH]c(=O)c2c1nc(N(CCO)Cc1ccccc1)n2Cc1ccccc1Cl
inactive: activity change, negative = inhibition [1] -1.99% | activity change, negative = inhibition [2] -6.08% | activity, negative = inhibition [3] -4.12% | Potency [4] > 20.6 µM

CCOc1ccc(CCNC(=O)C(O)c2ccccc2)cc1 (stereo not given)
inactive: activity change, negative = inhibition [1] 13% | activity change, negative = inhibition [2] 4.66% | activity, negative = inhibition [3] 18.6% | Potency [4] > 20.6 µM

CC1(C)CC(=O)C2=C(C1)N(CC1CCCO1)C(=O)C2(O)C(F)(F)F (stereo not given)
inactive: activity change, negative = inhibition [1] 4.53% | activity change, negative = inhibition [2] 0.206% | activity, negative = inhibition [3] 5.45% | Potency [4] > 20.6 µM

CCOC(=O)C(OC(=O)c1sc(=S)n(C)c1C)C(C)=O (stereo not given)
inactive: activity change, negative = inhibition [1] 18% | activity change, negative = inhibition [2] 6.69% | activity, negative = inhibition [3] 9.46% | Potency [4] > 20.6 µM

CC(NC(=O)NC(N)=O)(C(F)(F)F)C(F)(F)F
inactive: activity change, negative = inhibition [1] 0.637% | activity change, negative = inhibition [2] -0.043% | activity, negative = inhibition [3] -1.84% | Potency [4] > 20.6 µM

Cc1nnc(SCC(=O)N2CCC(C(N)=O)CC2)s1
inactive: activity change, negative = inhibition [1] 4.41% | activity change, negative = inhibition [2] 5.46% | activity, negative = inhibition [3] 7.13% | Potency [4] > 20.6 µM
